From PubChem BioAssay AID1159580 (chemical genetic matrix, 2015)
“And” between values parts separate entries of the source, which are not always exact repeats. Equal entries are not always repeated. In all, about 5,500 compounds went through this assay and about 2,000 (36%) were called active. Roughly 18% stayed inconclusive and do not appear here. Cut-off read from the data, not from the text of the source: active = normalized growth mostly below about 0.91 (no sharp cut-off); inconclusive = no clear call, values can overlap the other calls; inactive = mostly above about 0.92. The list shows a part of the results.

Assay: chemical genetic growth profiling, strain panel (AID 1159580);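 note: tested at 20 µM; growth read once vehicle control cultures reached saturation at 30 °C; 1 = growth at the plate median or of vehicle wells; lower values mean less growth of the strain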
Conditions: growth OD

Measured: normalized growth

CCN(CC)CCNC(=O)c1cc(S(C)(=O)=O)ccc1OC
inactive: S. cerevisiae deletion strains, locus YJR066W, strain TOR1, active compounds read low 0.947 | S. cerevisiae deletion strains, locus YJR075W, strain HOC1, active compounds read low 1.03 and 0.995 | S. cerevisiae deletion strains, locus YKL009W, strain mrt4, active compounds read low 1.02 | S. cerevisiae deletion strains, locus YKL068W, active compounds read low 1.01 | S. cerevisiae deletion strains, locus YKL085W, strain MDH1 (second series), active compounds read low 1.02 | S. cerevisiae deletion strains, locus YKL085W, strain MDH1, active compounds read low 1.02 | S. cerevisiae deletion strains, locus YKL160W, strain elf1, active compounds read low 0.944 | S. cerevisiae deletion strains, locus YKL190W, strain CNB1, active compounds read low 1.01 | S. cerevisiae deletion strains, locus YKR001C, strain vps1, active compounds read low 1.01 | S. cerevisiae deletion strains, locus YKR026C, strain gcn3, active compounds read low 0.979 | S. cerevisiae deletion strains, locus YKR091W, strain srl3, active compounds read low 0.962 | S. cerevisiae deletion strains, locus YLL001W, strain dnm1, active compounds read low 0.94 | S. cerevisiae deletion strains, locus YLL026W, active compounds read low 0.975 | S. cerevisiae deletion strains, locus YLL041C, strain sdh2, active compounds read low 0.972 | S. cerevisiae deletion strains, locus YLR027C, strain aat2, active compounds read low 0.963 | S. cerevisiae deletion strains, locus YLR039C, strain RIC1, active compounds read low 1.03 | S. cerevisiae deletion strains, locus YLR058C, strain SHM2, active compounds read low 1.01 | S. cerevisiae deletion strains, locus YLR102C, strain apc9, active compounds read low 1.01 | S. cerevisiae deletion strains, locus YLR113W, strain HOG1, active compounds read low 0.984 | S. cerevisiae deletion strains, locus YLR221C, strain rsa3, active compounds read low 0.948 | S. cerevisiae deletion strains, locus YLR258W, strain gsy2, active compounds read low 0.981 | S. cerevisiae deletion strains, locus YLR262C, strain YPT6 (second series), active compounds read low 0.976 | S. cerevisiae deletion strains, locus YLR262C, strain YPT6, active compounds read low 1.06 | S. cerevisiae deletion strains, locus YLR268W, strain sec22, active compounds read low 1.02 | S. cerevisiae deletion strains, locus YLR320W, strain mms22, active compounds read low 0.941 | S. cerevisiae deletion strains, locus YLR330W, strain CHS5, active compounds read low 1.01 | S. cerevisiae deletion strains, locus YLR342W, strain FKS1 (second series), active compounds read low 1.02 | S. cerevisiae deletion strains, locus YLR342W, strain FKS1, active compounds read low 0.963 | S. cerevisiae deletion strains, locus YLR357W, strain rsc2, active compounds read low 0.927 | S. cerevisiae deletion strains, locus YLR370C, strain arc18, active compounds read low 0.969 | S. cerevisiae deletion strains, locus YLR371W, strain rom2, active compounds read low 1.01 | S. cerevisiae deletion strains, locus YLR384C, strain iki3, active compounds read low 0.971 | S. cerevisiae deletion strains, locus YLR418C, strain cdc73, active compounds read low 1.04 | S. cerevisiae deletion strains, locus YML016C, strain PPZ1, active compounds read low 1.01 | S. cerevisiae deletion strains, locus YML032C, strain rad52, active compounds read low 1.01 | S. cerevisiae deletion strains, locus YML120C, strain ndi1, active compounds read low 0.944 | S. cerevisiae deletion strains, locus YML124C, strain tub3, active compounds read low 1.01 | S. cerevisiae deletion strains, locus YMR058W, strain fet3, active compounds read low 0.969 | S. cerevisiae deletion strains, locus YMR078C, strain ctf18, active compounds read low 1.01 | S. cerevisiae deletion strains, locus YMR125W, strain sto1, active compounds read low 0.963 | S. cerevisiae deletion strains, locus YMR129W, active compounds read low 0.974 | S. cerevisiae deletion strains, locus YMR205C, strain PFK2, active compounds read low 0.941 | S. cerevisiae deletion strains, locus YMR223W, strain ubp8, active compounds read low 1.03 | S. cerevisiae deletion strains, locus YMR231W, strain pep5, active compounds read low 0.973 | S. cerevisiae deletion strains, locus YMR263W, strain SAP30, active compounds read low 1 | S. cerevisiae deletion strains, locus YMR307W, strain GAS1, active compounds read low 1.06 and 0.987 | S. cerevisiae deletion strains, locus YNL067W, strain RPL9B, active compounds read low 1 | S. cerevisiae deletion strains, locus YNL071W, strain lat1, active compounds read low 0.975 | S. cerevisiae deletion strains, locus YNL128W, strain TEP1, active compounds read low 1.02 | S. cerevisiae deletion strains, locus YNL153C, strain GIM3, active compounds read low 1.02 | S. cerevisiae deletion strains, locus YNL175C, strain NOP13, active compounds read low 1.01 | S. cerevisiae deletion strains, locus YNL183C, strain NPR1, active compounds read low 0.921 | S. cerevisiae deletion strains, locus YNL197C, strain WHI3, active compounds read low 1.03 | S. cerevisiae deletion strains, locus YNL209W, strain ssb2, active compounds read low 0.972 | S. cerevisiae deletion strains, locus YNL224C, strain SQS1, active compounds read low 1 | S. cerevisiae deletion strains, locus YNL233W, strain BNI4, active compounds read low 1 | S. cerevisiae deletion strains, locus YNL248C, strain rpa49, active compounds read low 0.971 | S. cerevisiae deletion strains, locus YNL250W, strain rad50, active compounds read low 1.04 | S. cerevisiae deletion strains, locus YNL271C, strain bni1, active compounds read low 1 | S. cerevisiae deletion strains, locus YNL298W, strain CLA4, active compounds read low 1.01 | S. cerevisiae deletion strains, locus YNL307C, strain MCK1, active compounds read low 1.02 | S. cerevisiae deletion strains, locus YNL322C, strain KRE1 (second series), active compounds read low 0.956 | S. cerevisiae deletion strains, locus YNL322C, strain KRE1, active compounds read low 0.961 | S. cerevisiae deletion strains, locus YNR049C, strain mso1, active compounds read low 0.96 | S. cerevisiae deletion strains, locus YNR052C, strain pop2, active compounds read low 1.01 | S. cerevisiae deletion strains, locus YOL006C, strain TOP1, active compounds read low 1.01 | S. cerevisiae deletion strains, locus YOL012C, strain htz1 0.994 | S. cerevisiae deletion strains, locus YOL147C, strain pex11, active compounds read low 1.01 | S. cerevisiae deletion strains, locus YOR001W, strain rrp6, active compounds read low 0.968 | S. cerevisiae deletion strains, locus YOR061W, strain CKA2, active compounds read low 1.01 | S. cerevisiae deletion strains, locus YOR069W, strain VPS5, active compounds read low 1.01 | S. cerevisiae deletion strains, locus YOR070C, strain gyp1, active compounds read low 0.98 | S. cerevisiae deletion strains, locus YOR080W, strain dia2, active compounds read low 0.959 | S. cerevisiae deletion strains, locus YOR083W, strain WHI5 (second series), active compounds read low 1 | S. cerevisiae deletion strains, locus YOR083W, strain WHI5, active compounds read low 0.94 | S. cerevisiae deletion strains, locus YOR106W, strain vam3, active compounds read low 0.939 | S. cerevisiae deletion strains, locus YOR136W, strain idh2, active compounds read low 1.01 | S. cerevisiae deletion strains, locus YOR144C, strain elg1, active compounds read low 1.01 | S. cerevisiae deletion strains, locus YOR184W, strain ser1, active compounds read low 1.01 | S. cerevisiae deletion strains, locus YOR231W, strain MKK1, active compounds read low 0.978 | S. cerevisiae deletion strains, locus YOR265W, strain rbl2, active compounds read low 0.979 | S. cerevisiae deletion strains, locus YOR270C, strain vph1, active compounds read low 0.933 | S. cerevisiae deletion strains, locus YOR290C, strain snf2, active compounds read low 0.928 | S. cerevisiae deletion strains, locus YOR316C, strain cot1, active compounds read low 1.01 | S. cerevisiae deletion strains, locus YPL051W, strain arl3, active compounds read low 1 | S. cerevisiae deletion strains, locus YPL055C, strain LGE1, active compounds read low 0.983 and 0.98 | S. cerevisiae deletion strains, locus YPL078C, strain atp4, active compounds read low 0.962 | S. cerevisiae deletion strains, locus YPL106C, strain sse1, active compounds read low 0.931 | S. cerevisiae deletion strains, locus YPL240C, strain hsp82, active compounds read low 0.988 | S. cerevisiae deletion strains, locus YPL256C, strain CLN2, active compounds read low 0.981 | S. cerevisiae deletion strains, locus YPR119W, strain clb2, active compounds read low 1 | S. cerevisiae deletion strains, locus YPR141C, strain kar3, active compounds read low 1.01 | S. cerevisiae deletion strains, locus YPR163C, strain tif3, active compounds read low 1.01 | S. cerevisiae deletion strains, locus YPR167C, strain met16, active compounds read low 1.01 | S. cerevisiae deletion strains, strain wtn01, active compounds read low 1.01 | S. cerevisiae strains, strain wild type, active compounds read low 1.01
